{"source": "PubChem BioAssay (Tox21)", "note": "A number with no mark means an inactive call. Inconclusive results are not listed. A call without a number means that no potency is given here. The source made the active and inactive calls. The call rests on the fitted dose curve.", "data": [{"biological_target": "Acetylcholinesterase (Homo sapiens) (UniProt P22303)", "sequence (P22303 whole entry, looked up)": "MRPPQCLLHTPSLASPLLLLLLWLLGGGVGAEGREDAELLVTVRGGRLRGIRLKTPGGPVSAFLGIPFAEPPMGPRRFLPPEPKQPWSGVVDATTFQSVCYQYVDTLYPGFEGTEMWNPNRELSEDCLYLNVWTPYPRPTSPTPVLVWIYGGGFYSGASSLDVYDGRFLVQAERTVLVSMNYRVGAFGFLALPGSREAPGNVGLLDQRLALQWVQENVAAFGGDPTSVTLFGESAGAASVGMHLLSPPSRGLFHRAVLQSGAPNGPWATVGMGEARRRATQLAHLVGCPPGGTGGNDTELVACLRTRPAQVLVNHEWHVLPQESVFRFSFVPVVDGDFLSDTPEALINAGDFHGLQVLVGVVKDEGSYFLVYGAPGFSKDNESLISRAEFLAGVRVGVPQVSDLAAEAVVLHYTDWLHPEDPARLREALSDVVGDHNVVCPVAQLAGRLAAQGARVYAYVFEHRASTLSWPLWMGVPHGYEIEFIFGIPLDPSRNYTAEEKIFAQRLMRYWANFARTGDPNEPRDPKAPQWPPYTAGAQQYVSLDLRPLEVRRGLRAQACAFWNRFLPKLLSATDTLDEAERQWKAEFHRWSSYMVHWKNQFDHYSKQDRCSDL", "assay": "Acetylcholinesterase (AChE) small molecule antagonists: fluorescence cell-based qHTS assay (AID 1347398); further: nearly all actives have a fitted effect of over 50% in size; further: potency means the concentration at half of the fitted maximal effect", "settings": "SH-SY5Y cells; Potency: AChE activity; outcome: AChE activity; series mostly up to 115 µM", "outline": "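Cellular AChE inhibition: SH-SY5Y cells treated with test chemical for 30 min at 37 C, then acetylthiocholine hydrolysis followed over 40 min at room temperature via thiocholine-reactive Thiolite Green fluorescence (490/520 nm).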", "values": [{"smiles": "COC(=O)c1cccc(C(=O)OC)c1", "Potency": "inactive"}, {"smiles": "O=C(Cl)c1ccc(C(=O)Cl)cc1", "Potency": "inactive"}, {"smiles": "CC(=O)[O][Al][O]C(C)=O", "Potency": "inactive"}, {"smiles": "CC(=O)[C@@]1(O)CC[C@H]2[C@@H]3C[C@H](C)C4=CC(=O)C=C[C@]4(C)[C@@]3(F)[C@@H](O)C[C@@]21C", "Potency": "inactive"}, {"smiles": "CC(=O)OC1CCCCC1", "Potency": "inactive"}, {"smiles": "Cc1ccc(Cl)c(Nc2ccccc2C(=O)O)c1Cl", "Potency": "inactive"}, {"smiles": "CO/N=C(/C(=O)N[C@@H]1C(=O)N2C(C(=O)O)=C(Cn3nnc(C)n3)CS[C@H]12)c1csc(N)n1", "Potency": "inactive"}, {"smiles": "C[N+]1(C)CCC(=C(c2ccccc2)c2ccccc2)CC1", "Potency": "inactive"}, {"smiles": "C=C[C@@]1(C)CC(=O)[C@]2(O)[C@@]3(C)[C@@H](O)CCC(C)(C)[C@@H]3[C@H](O)[C@H](OC(C)=O)[C@@]2(C)O1", "Potency": "inactive"}, {"smiles": "CCCNCCC", "Potency": "inactive"}, {"smiles": "CC(C)=CCO", "Potency": "inactive"}, {"smiles": "O=C(O)c1cc(C(=O)O)cc(C(=O)O)c1", "Potency": "inactive"}, {"smiles": "CNc1ncnc2nc[nH]c12", "Potency": "inactive"}, {"smiles": "CCCCCCCCCCCCCC(=O)O", "Potency": "inactive"}, {"smiles": "Cc1cn([C@H]2C=C[C@@H](CO)O2)c(=O)[nH]c1=O", "Potency": "inactive"}, {"smiles": "COc1cc(OC)nc(O[C@H](C(=O)O)C(OC)(c2ccccc2)c2ccccc2)n1", "Potency": "inactive"}, {"smiles": "CCC(=O)O[C@@H]1C[C@H]2CC[C@]1(C)C2(C)C", "Potency": "inactive"}, {"smiles": "Cc1nc2c([nH]1)c(=O)n(C)c(=O)n2Cc1ccco1", "Potency": "inactive"}, {"smiles": "NC(=O)N[C@@H](CCC(=O)O)C(=O)O", "Potency": "inactive"}, {"smiles": "c1ccc(CSCc2ccccc2)cc1", "Potency": "inactive"}, {"smiles": "CC(C#N)(CCC(=O)O)N=NC(C)(C#N)CCC(=O)O", "note": "(stereo not given)", "Potency": "inactive"}, {"smiles": "Cc1c(C2(c3cc(Br)c(O)c(Br)c3C)OS(=O)(=O)c3ccccc32)cc(Br)c(O)c1Br", "Potency": "inactive"}, {"smiles": "CC(=O)C(C)C", "Potency": "inactive"}, {"smiles": "CC1=C(C(=O)O)N2C(=O)[C@@H](NC(=O)[C@H](N)C3=CCC=CC3)[C@H]2SC1", "Potency": "inactive"}, {"smiles": "O=C(O)COc1nn(Cc2ccccc2)c2ccccc12", "Potency": "inactive"}, {"smiles": "Cc1cc(C)c(/C=C2\\C(=O)Nc3ccccc32)[nH]1", "Potency": "inactive"}, {"smiles": "O=C(Cl)c1cc(Cl)cc(Cl)c1", "Potency": "inactive"}, {"smiles": "O=C(Nc1ccc(Cl)cc1)Nc1ccc(Cl)c(Cl)c1", "Potency": "inactive"}, {"smiles": "CCC=O", "Potency": "inactive"}, {"smiles": "CCN(CC)CCOC(=O)C(c1ccccc1)C1CCCCC1", "note": "(stereo not given)", "Potency": "inactive"}, {"smiles": "CCCC(C)C(=O)O", "note": "(stereo not given)", "Potency": "inactive"}, {"smiles": "CN/C(=C\\[N+](=O)[O-])NCCSCc1csc(CN(C)C)n1", "Potency": "35.6 µM (active)"}, {"smiles": "C[C@H]1C[C@H]2[C@@H]3CCC4=CC(=O)C=C[C@]4(C)[C@H]3C(=O)C[C@]2(C)[C@@]1(O)C(=O)CO", "Potency": "inactive"}, {"smiles": "Cc1c(C(=O)O)cccc1[N+](=O)[O-]", "Potency": "inactive"}, {"smiles": "O=C(c1ccccc1)c1cc(Cl)ccc1O", "Potency": "inactive"}, {"smiles": "C[C@@H]1CC[C@@]2(OC1)O[C@H]1C[C@H]3[C@@H]4CC[C@H]5C[C@@H](O)CC[C@]5(C)[C@H]4CC(=O)[C@]3(C)[C@H]1[C@@H]2C", "activity change, negative = inhibition": "-1.2% [at 10.5 µM]"}, {"smiles": "COc1cccc(O)c1", "Potency": "inactive"}, {"smiles": "C[C@H](NC(CCc1ccccc1)C(=O)O)C(=O)N1CCC[C@H]1C(=O)O", "note": "(stereo not given in full)", "Potency": "inactive"}, {"smiles": "O=C(O)C1=NN(c2ccc(S(=O)(=O)O)cc2)C(=O)C1", "Potency": "inactive"}, {"smiles": "NCCOCCN", "Potency": "inactive"}]}, {"biological_target": "Acetylcholinesterase (Homo sapiens) (UniProt P22303)", "assay": "Acetylcholinesterase (AChE) small molecule antagonists: enzyme-based qHTS assay with human liver microsomes (AID 1347399); further: nearly all actives have a fitted effect of over 60% in size", "settings": "Potency: qHTS inhibition; outcome: qHTS inhibition; series mostly up to 115 µM", "outline": "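Recombinant human AChE (50 mU/mL in the enzyme mix) and human liver microsomes (0.25 mg/mL final) were preincubated with compound and NADPH (0.25 mg/mL final) for 30 min at 37 C. Acetylthiocholine/DTNB was then added; thiocholine was read colorimetrically after 10 min at room temperature.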", "values": [{"smiles": "COC(=O)c1cccc(C(=O)OC)c1", "Potency": "inactive"}, {"smiles": "O=C(Cl)c1ccc(C(=O)Cl)cc1", "Potency": "inactive"}, {"smiles": "CC(=O)[O][Al][O]C(C)=O", "Potency": "inactive"}, {"smiles": "CC(=O)[C@@]1(O)CC[C@H]2[C@@H]3C[C@H](C)C4=CC(=O)C=C[C@]4(C)[C@@]3(F)[C@@H](O)C[C@@]21C", "Potency": "inactive"}, {"smiles": "CC(=O)OC1CCCCC1", "Potency": "inactive"}, {"smiles": "Cc1ccc(Cl)c(Nc2ccccc2C(=O)O)c1Cl", "Potency": "inactive"}, {"smiles": "CO/N=C(/C(=O)N[C@@H]1C(=O)N2C(C(=O)O)=C(Cn3nnc(C)n3)CS[C@H]12)c1csc(N)n1", "Potency": "inactive"}, {"smiles": "C[N+]1(C)CCC(=C(c2ccccc2)c2ccccc2)CC1", "Potency": "inactive"}, {"smiles": "C=C[C@@]1(C)CC(=O)[C@]2(O)[C@@]3(C)[C@@H](O)CCC(C)(C)[C@@H]3[C@H](O)[C@H](OC(C)=O)[C@@]2(C)O1", "Potency": "inactive"}, {"smiles": "CCCNCCC", "Potency": "inactive"}, {"smiles": "CC(C)=CCO", "Potency": "inactive"}, {"smiles": "O=C(O)c1cc(C(=O)O)cc(C(=O)O)c1", "Potency": "inactive"}, {"smiles": "CNc1ncnc2nc[nH]c12", "Potency": "inactive"}, {"smiles": "CCCCCCCCCCCCCC(=O)O", "Potency": "inactive"}, {"smiles": "Cc1cn([C@H]2C=C[C@@H](CO)O2)c(=O)[nH]c1=O", "Potency": "inactive"}, {"smiles": "COc1cc(OC)nc(O[C@H](C(=O)O)C(OC)(c2ccccc2)c2ccccc2)n1", "Potency": "inactive"}, {"smiles": "CCC(=O)O[C@@H]1C[C@H]2CC[C@]1(C)C2(C)C", "Potency": "inactive"}, {"smiles": "Cc1nc2c([nH]1)c(=O)n(C)c(=O)n2Cc1ccco1", "Potency": "inactive"}, {"smiles": "NC(=O)N[C@@H](CCC(=O)O)C(=O)O", "Potency": "inactive"}, {"smiles": "c1ccc(CSCc2ccccc2)cc1", "Potency": "inactive"}, {"smiles": "CC(C#N)(CCC(=O)O)N=NC(C)(C#N)CCC(=O)O", "note": "(stereo not given)", "Potency": "inactive"}, {"smiles": "Cc1c(C2(c3cc(Br)c(O)c(Br)c3C)OS(=O)(=O)c3ccccc32)cc(Br)c(O)c1Br", "Potency": "inactive"}, {"smiles": "CC(=O)C(C)C", "Potency": "inactive"}, {"smiles": "CC1=C(C(=O)O)N2C(=O)[C@@H](NC(=O)[C@H](N)C3=CCC=CC3)[C@H]2SC1", "Potency": "inactive"}, {"smiles": "O=C(O)COc1nn(Cc2ccccc2)c2ccccc12", "Potency": "inactive"}, {"smiles": "Cc1cc(C)c(/C=C2\\C(=O)Nc3ccccc32)[nH]1", "Potency": "inactive"}, {"smiles": "O=C(Cl)c1cc(Cl)cc(Cl)c1", "Potency": "inactive"}, {"smiles": "O=C(Nc1ccc(Cl)cc1)Nc1ccc(Cl)c(Cl)c1", "Potency": "inactive"}, {"smiles": "CCC=O", "Potency": "inactive"}, {"smiles": "CCN(CC)CCOC(=O)C(c1ccccc1)C1CCCCC1", "note": "(stereo not given)", "Potency": "inactive"}, {"smiles": "CCCC(C)C(=O)O", "note": "(stereo not given)", "Potency": "inactive"}, {"smiles": "CN/C(=C\\[N+](=O)[O-])NCCSCc1csc(CN(C)C)n1", "Potency": "inactive"}, {"smiles": "C[C@H]1C[C@H]2[C@@H]3CCC4=CC(=O)C=C[C@]4(C)[C@H]3C(=O)C[C@]2(C)[C@@]1(O)C(=O)CO", "Potency": "inactive"}, {"smiles": "Cc1c(C(=O)O)cccc1[N+](=O)[O-]", "Potency": "inactive"}, {"smiles": "O=C(c1ccccc1)c1cc(Cl)ccc1O", "Potency": "inactive"}, {"smiles": "C[C@@H]1CC[C@@]2(OC1)O[C@H]1C[C@H]3[C@@H]4CC[C@H]5C[C@@H](O)CC[C@]5(C)[C@H]4CC(=O)[C@]3(C)[C@H]1[C@@H]2C", "activity change, negative = inhibition": "-3.36% [at 10.5 µM]"}, {"smiles": "COc1cccc(O)c1", "Potency": "inactive"}, {"smiles": "C[C@H](NC(CCc1ccccc1)C(=O)O)C(=O)N1CCC[C@H]1C(=O)O", "note": "(stereo not given in full)", "Potency": "inactive"}, {"smiles": "O=C(O)C1=NN(c2ccc(S(=O)(=O)O)cc2)C(=O)C1", "Potency": "inactive"}, {"smiles": "NCCOCCN", "Potency": "inactive"}]}]}
